Compound activity from PubChem.
BLM inh: blocks DNA unwinding by human BLM helicase. P54132. hit rate 0.2% among 350,000. Potency, µM (top dose mostly 56.1 µM), for the others: at the highest dose activity change, negative = inhibition, hits mostly inhibitors. AID 2528. recombinant BLM DNA unwinding, fluorescence dequenching;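 also: plate controls were vehicle for no effect and no enzyme for full effect; nearly all actives have a fitted effect of over 35% in size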
Target sequence (P54132 whole entry, looked up): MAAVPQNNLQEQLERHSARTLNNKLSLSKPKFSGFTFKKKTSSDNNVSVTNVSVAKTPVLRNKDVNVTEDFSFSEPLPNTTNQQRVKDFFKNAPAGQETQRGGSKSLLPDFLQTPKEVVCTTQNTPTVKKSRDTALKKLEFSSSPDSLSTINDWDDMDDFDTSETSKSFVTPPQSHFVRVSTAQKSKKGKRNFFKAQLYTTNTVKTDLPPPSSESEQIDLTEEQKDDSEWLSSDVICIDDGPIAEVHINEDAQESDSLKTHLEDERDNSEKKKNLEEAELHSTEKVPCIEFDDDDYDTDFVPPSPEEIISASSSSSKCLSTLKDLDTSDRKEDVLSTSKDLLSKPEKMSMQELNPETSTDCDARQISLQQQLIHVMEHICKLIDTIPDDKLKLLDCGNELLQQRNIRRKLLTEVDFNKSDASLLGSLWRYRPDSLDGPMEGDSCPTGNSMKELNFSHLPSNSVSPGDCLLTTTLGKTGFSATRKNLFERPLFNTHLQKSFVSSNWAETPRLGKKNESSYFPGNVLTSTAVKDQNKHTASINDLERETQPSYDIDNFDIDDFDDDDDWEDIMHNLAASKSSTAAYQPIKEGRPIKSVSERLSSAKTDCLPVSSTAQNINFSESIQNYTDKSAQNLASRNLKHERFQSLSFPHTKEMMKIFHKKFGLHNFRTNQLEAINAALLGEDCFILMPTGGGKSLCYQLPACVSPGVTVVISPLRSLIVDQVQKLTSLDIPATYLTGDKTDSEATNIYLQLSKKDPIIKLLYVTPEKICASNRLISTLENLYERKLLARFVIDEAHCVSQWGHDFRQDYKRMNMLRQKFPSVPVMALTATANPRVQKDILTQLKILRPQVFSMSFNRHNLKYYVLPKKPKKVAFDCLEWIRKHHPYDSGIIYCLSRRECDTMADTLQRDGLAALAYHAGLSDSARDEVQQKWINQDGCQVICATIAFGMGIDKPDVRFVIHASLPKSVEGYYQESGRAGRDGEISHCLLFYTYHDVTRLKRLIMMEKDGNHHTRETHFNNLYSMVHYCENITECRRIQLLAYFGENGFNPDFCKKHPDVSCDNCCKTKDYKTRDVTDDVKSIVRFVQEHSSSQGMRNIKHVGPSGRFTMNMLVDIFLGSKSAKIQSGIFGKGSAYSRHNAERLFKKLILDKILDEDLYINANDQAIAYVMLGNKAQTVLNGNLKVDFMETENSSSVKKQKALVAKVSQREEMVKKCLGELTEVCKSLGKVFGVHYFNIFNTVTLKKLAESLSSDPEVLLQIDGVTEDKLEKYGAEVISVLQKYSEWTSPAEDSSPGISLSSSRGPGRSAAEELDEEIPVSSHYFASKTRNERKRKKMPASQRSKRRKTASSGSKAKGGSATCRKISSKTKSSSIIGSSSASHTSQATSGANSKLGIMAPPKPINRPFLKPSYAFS
APEX1 inh: inhibitors of human APE1 endonuclease | hit rate 0.35% among 350,000 | Potency, µM (titrated, usually from 65.8 µM), inactives show at the top dose activity change, negative = inhibition, most hits filed as inhibitors | recombinant APE1, TAMRA/BHQ-2 abasic DNA cleavage fluorescence | P27695;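 also: plate controls were vehicle for no effect and reference inhibitor for full effect; nearly all actives have a fitted effect of over 55% in size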
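Quantitative HTS: incision of a TAMRA/BHQ-2 double-stranded substrate bearing a tetrahydrofuran abasic site by 0.75 nM APE1 raises fluorescence. Substrate 50 nM final, added after 15 min compound preincubation at room temperature; progress as third-minus-first kinetic read difference.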
KAT2A inh: GCN5L2 (KAT2A) acetyltransferase inhibition. Potency, µM (top dose mostly 58.9 µM), without a hit: top-dose activity change, negative = inhibition, actives largely listed as inhibitors. GCN5L2 HAT assay, ThioGlo1 CoA-SH fluorescence. AID 504327. Q92830. hit rate 0.21% among 390,000
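Preincubate 20nM GCN5L2 with compound 15 min, RT → add 50uM ThioGlo1 + 75uM H3(1-25) + 70uM acetyl-CoA → read fluorescence 0 and 20 min. Primary qHTS; fluorescent artifacts likely.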
RECQ1 inh-1: RECQ1 (human) helicase inhibition; Potency, µM (doses to about 57.3 µM), for the others: top-dose activity, negative = inhibition, actives largely listed as inhibitors; P46063; AID 2549; hit rate 0.54% among 240,000; RECQ1 DNA unwinding, red fluorescence kinetic read;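 also: plate controls were vehicle for no effect and no enzyme for full effect; nearly all actives have a fitted effect of over 30% in size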
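50 nM RECQ1T1 preincubated 15 min with compound in Tris pH 8.0 buffer with MgCl2, DTT, Tween-20 and 2.5 ug/ml poly(dI-dC); started with 200 nM TAMRA/BHQ-2 forked duplex and 2 mM ATP. Unwinding read as fluorescence (525/598 nm), two reads 2 h apart.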
TDP1 block: TDP1 (human) enzyme inhibition. hit rate 0.28% among 350,000. Potency, µM (doses to about 130 µM), for the others: at the top dose activity change, negative = inhibition, hits mostly inhibitors. Q9NUW8. recombinant TDP1, AlphaScreen DNA substrate cleavage; also: nearly all actives have a fitted effect of over 40% in size
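Compounds were preincubated with Tdp1 (1 nM final) for 15 min at room temperature before substrate (15 nM final) started a 5 min reaction; beads (10 ug/ml final) were then added for 10 min before AlphaScreen detection.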
RECQ1 conf: confirmation of human RECQ1 helicase inhibitors | shares compounds with RECQ1 inh-1 | RECQ1 helicase DNA unwinding, fluorescence | Potency, µM (titrated, usually from 229 µM), without a hit: at the highest dose activity change, negative = inhibition, hits mostly inhibitors | hit rate 28% among 610; also: nearly all actives have a fitted effect of over 45% in size
ADP FP counter: ADP displacement flagged in RECQ1 inhibitor counter-screen | hit rate 27% among 530 | ADP fluorescence polarization displacement counterscreen | Potency, µM (highest dose often 228 µM), for inactives: top-dose activity change, negative = inhibition, most hits filed as inhibitors | shares compounds with RECQ1 inh-1; also: nearly all actives have a fitted effect of over 45% in size
RECQ1 inh-2: blocks human RECQ1 DNA unwinding. AID 504841. recombinant RECQ1 DNA unwinding, red fluorescence. shares compounds with RECQ1 inh-1. Potency, µM (top dose mostly 119 µM), without a hit: at the highest dose activity, negative = inhibition, most hits filed as inhibitors. hit rate 15% among 1,100; also: nearly all actives have a fitted effect of over 50% in size
* hit, by the source's call; i = inactive; ? = inconclusive; . = no result shown; [ ] = another dose, or the depositor's remark. An excerpt weighted towards active compounds, which were near 0.87% of everything screened. Calls follow the shape of the dose curve; as a rule, active = well fitted curve in the direction sought with a large enough effect; inconclusive = small, poorly fitted or top-dose-only effect, or another doubt; inactive = no such curve, though single readings can be large; an effect the other way counts as inactive or inconclusive. Unless noted, % is scaled to controls: 0 for no effect and ±100 for the full control effect; potency is read from the fitted curve at half-maximal effect.

SMILES	BLM inh	APEX1 inh	KAT2A inh	RECQ1 inh-1	TDP1 block	RECQ1 conf	ADP FP counter	RECQ1 inh-2
Cc1[nH]c2ccccc2c1C(=O)COC(=O)C1CC(=O)N(Cc2ccco2)C1 (configuration not stated)	0%	-2%	-1%	-1%	6%	.	.	.
CCN(CC)c1ccc2cc(C(C)=O)c(=O)oc2c1	0%	2%	-6%	i	4%	.	.	.
COc1ccc(NS(=O)(=O)c2ccc(O)c(NC(=O)c3cc4c(C)nn(-c5ccc(F)cc5)c4s3)c2)cc1	28µM*	?	?	?	3%	.	.	?
COc1ccc(CCn2c(=S)[nH]c3cc(C(=O)N4CCOCC4)ccc3c2=O)cc1OC	-6%	17%	-1%	35µM*	-3%	.	.	-48%
Cc1cc(Cl)ccc1NC(=O)CCS(=O)(=O)c1ccc2c(c1)CC(C)N2C(=O)C1CC1 (configuration not stated)	-2%	.	-6%	.	3%	.	.	.
O=C(Cn1cc(CN(Cc2ccccc2)Cc2ccccc2)nn1)Nc1cc(C(F)(F)F)ccc1Cl	.	.	.	.	1%	.	.	.
CCn1c(CSc2nnc(-c3ccncc3)n2CCOC)nc2cc(C(=O)O)ccc21	-10%	-8%	-4%	22µM*	2%	56µM*	4.5µM*	-178%
O=C(NCc1ccco1)C1CCCCN1S(=O)(=O)c1ccc(F)cc1 (configuration not stated)	0%	13%	-2%	?	5%	.	.	-10%
Oc1ccc(CNCc2ccccc2F)c2cccnc12	.	.	.	.	1%	.	.	.
O=C1C(=O)C(c2cc(O)c(O)c(O)c2)Oc2cc(O)cc(O)c21 (configuration not stated)	.	.	.	.	.	1µM*	.	.
O=C(c1cc(-c2ccco2)on1)N1CCCc2ccccc21	-22%	12%	-10%	40µM*	9%	.	.	?
CC(=O)NC(=S)Nc1ccc(NC(=S)NC(=O)/C=C/c2ccco2)cc1	-29%	?	-24%	?	.	.	.	-19%
COc1ccc(-c2cc(C(=O)O)c3ccccc3n2)c(OC)c1	0%	-1%	-2%	0%	0%	.	.	.
O=C(O)c1ccc(CN2C(=O)CSC2=S)cc1	-2%	?	3%	16µM*	?	-1%[114 µM]	48%[91.9 µM]	-22%
CN(Cc1nccs1)c1ncnc2ccc(-c3ccc4c(c3)OCO4)cc12	.	.	.	.	2%	.	.	.
COc1cc(NC(=O)c2cc(-c3cccs3)on2)c(OC)cc1Cl	-3%	.	-1%	.	8%	.	.	.
CCOC(=O)C(=CNc1ccc(-c2ccco2)c(Cl)c1)C(=O)OCC	-13%	-3%	-8%	?	0%	.	.	-27%
O=C(CSc1c2c(nc3ccccc13)CCCC2)NCc1ccco1	-1%	8%	-3%	14µM*	11%	-7%[114 µM]	?	-1%
Cc1cc(C)cc(OCC(=O)Nc2nonc2NC(=O)COc2cc(C)cc(C)c2)c1	-4%	4%	-20%	?	2%	.	.	-1%
Cc1cccc(NC(=O)C(=O)NCC(c2cccnc2)N2CCOCC2)c1 (configuration not stated)	-8%	.	-1%	.	3%	.	.	.
CC(Cl)C(=O)NN=C(c1ccccc1)c1ccccc1 (configuration not stated)	-5%	20%	1%	i	-3%	.	.	.
O=C1/C(=C/c2cccc([N+](=O)[O-])c2)Oc2cc(O)ccc21	-4%	-17%	-4%	.	.	.	.	.
COc1cc(N2CCCC2)c(OC)cc1/C=C(/C#N)c1cccc(F)c1	-12%	-7%	-14%	4µM*	13%	?	?	.
C=C1C=C(C(F)F)n2ncc(C(=O)NCc3ccccc3C(F)(F)F)c2N1	.	-28%	.	.	.	.	.	.
COC(=O)c1ccccc1NC(=O)CCS(=O)(=O)c1ccc(Br)cc1	2%	?	-9%	32µM*	.	.	.	?
SMILES	BLM inh	APEX1 inh	KAT2A inh	RECQ1 inh-1	TDP1 block	RECQ1 conf	ADP FP counter	RECQ1 inh-2
COc1cc(/C=C2\Oc3cc(O)ccc3C2=O)ccc1O	-9%	-7%	?	?	.	.	.	79µM*
CC(C)(C)OC(=O)N(c1cccc2cccnc12)S(=O)(=O)c1ccccc1Br	.	.	.	.	1%	.	.	.
COc1ccc(CC(=O)Nc2ccc(C(=O)NC(C)(C)C)cc2)cc1OC	-4%	1%	16%	-11%	0%	.	.	.
CC(=O)Nc1ccc(Nc2nc(Nc3ccc(Cl)cc3)nc(N3CCOCC3)n2)cc1	.	.	.	.	1%	-6%[69.1 µM]	.	.
O=C(/C=C/c1ccco1)NC(=S)Nc1ccc(Cl)cn1	-10%	?	3%	25µM*	-7%	.	.	-22%
O=C1CCc2cc(S(=O)(=O)Nc3ccc4c(c3)CCC4)ccc2N1	.	.	.	.	-1%	.	.	.
COc1ccc(NC(=O)CN(c2ccccc2)S(=O)(=O)N(C)C)cc1OC	-2%	?	2%	?	-11%	.	.	?
CCCCC(OC(=O)CNC(=O)c1ccccc1)C(=O)Nc1cc(C(F)(F)F)ccc1Cl (configuration not stated)	.	.	.	.	1%	.	.	.
Nc1c(C(=O)Nc2ccc(F)cc2)sc2nc(-c3ccco3)ccc12	-14%	?	-10%	22µM*	-7%	.	.	-16%
Cc1cccc(Nc2nc(N)c([N+](=O)[O-])c(NCCO)n2)c1	-1%	-1%	-2%	-6%	4%	.	.	.
N[C@@H](CO)c1nnc([C@H](CC(=O)O)NC(=O)C2CCNCC2)o1	-1%	3%	-1%	2%	6%	-2%	6%	.
C[C@H]1Cc2c(-c3ccccc3)nc3c(c2CO1)CN(C(=O)NCCc1c[nH]c2ccccc12)CC3	-4%[12.4 µM]	-1%[12.4 µM]	.	-6%[11.5 µM]	-1%[12.3 µM]	.	.	.
COCCNc1nc(C)nc2c1nc(-c1ccccc1)n2CCCN1CCCCC1C (configuration not stated)	2%	-10%	.	i	7%	.	.	.
Brc1cc2c(cc1Br)OCCOCCOCCOCCO2	-3%	4%	1%	-2%	-1%	.	.	.
CCOc1cc(/C=C2\C(=N)N3N=C(C)SC3=NC2=O)ccc1OCCOc1cccc(OC)c1	-12%	-31%	-19%	.	.	.	.	.
